Assay results as given in PubChem BioAssay (Tox21).
Records with an inconclusive call do not appear. Active and inactive are the calls of the source. Unless noted, the call rests on the fitted dose curve; in most records, active means well fitted curve in the direction sought with a large enough effect in the repeat runs; inconclusive means weak or mixed curves; inactive means no such curve, though single readings can be large; an effect the other way counts as inactive or inconclusive.

Assays:
[1] = target: Estrogen receptor beta (Homo sapiens) (UniProt Q92731); experiment: qHTS assay to identify small molecule agonists of the estrogen receptor beta (ER-beta) signaling pathway (AID 1259377; active means well fitted activation curve with a large enough effect in the signal ratio in the repeat runs, not every such curve was filed as active; the % refers to the signal ratio)
Procedure, shortened: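 Read-out: beta-lactamase FRET fluorescence. Cell line: ER-beta-UAS-bla HEK293T in 2% charcoal-stripped FBS. Exposure: 16 hr at 37C. Substrate step: 2 h at room temperature.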

[2] = target: Estrogen receptor beta (Homo sapiens) (UniProt Q92731); experiment: qHTS assay to identify small molecule antagonists of the estrogen receptor beta (ER-beta) signaling pathway (AID 1259378; active means well fitted inhibition curve with a large enough effect in the signal ratio in the repeat runs, not every such curve was filed as active; the % refers to the signal ratio)
Procedure, shortened: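 Antagonist mode: compounds added to beta-lactamase reporter HEK293T ER-beta-UAS cells stimulated with E2 (1nM final), 16 hr at 37C. LiveBLAzer B/G FRET substrate, 2 hours room temperature, fluorescence read-out.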

[3] = qHTS assay to identify small molecule agonists of the androgen receptor (AR) signaling pathway in the presence of an antagonist - cell viability counter screen (AID 1259379);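 further: MDA-kb2 human breast cancer cells carrying an MMTV luciferase reporter; series mostly up to about 92 µM; nearly all actives have a fitted effect of over 25% in size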
Procedure, shortened: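 MDA-kb2 cells (MMTV-luciferase, AR/GR), 3,000/well, 5 h attachment, then 3.0 µM nilutamide (final) and compounds at 15 concentrations. Viability by CellTiter-Fluor fluorescence after 16 h at 37 °C, 0% CO2, in the reporter wells.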

[4] = qHTS assay to identify small molecule agonists of the estrogen receptor beta (ER-beta) signaling pathway - cell viability counter screen (AID 1259380); further: nearly all actives have a fitted effect of over 30% in size
Procedure, shortened: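 ER-beta-UAS-bla HEK293T cells in medium with 2% charcoal-stripped FBS, pre-incubated 6 hr, then treated 16 hr at 37C. Cytotoxicity read in the same wells by CellTiter-Glo luminescence after 30 min at room temperature.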

[5] = qHTS assay to identify small molecule antagonists of the estrogen receptor beta (ER-beta) signaling pathway - cell viability counter screen (AID 1259382);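 further: HEK293T cells carrying ER-beta-UAS-bla reporter stimulated with estradiol; series mostly up to about 92 µM; nearly all actives have a fitted effect of over 55% in size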
Procedure, shortened: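 ER-beta-UAS-bla HEK293T cells in 2% charcoal-stripped FBS medium, treated with compound plus 1 nM 17-beta-estradiol for 16 h at 37C. Viability read by CellTiter-Glo luminescence after 30 min at room temperature in the same wells.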

[6] = target: Estrogen receptor (Homo sapiens) (UniProt P03372); experiment: qHTS assay to identify small molecule agonists of the estrogen receptor alpha (ER-alpha) signaling pathway in the presence of an antagonist (AID 1259383; calls by dose curve; further: top concentration of the series differs between compounds; nearly all actives have a fitted effect of over 15% in size)
Procedure, shortened: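 VM7Luc4E2 cells express endogenous full-length ER-alpha with an ERE-luciferase reporter and were hormone-deprived for 5 days. Compounds at 15 concentrations were added with 10.0nM ICI-182,780 for 22hr at 37C. Luminescence was read with ONE-Glo.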

[7] = qHTS assay to identify small molecule agonists or antagonists of the thyroid stimulating hormone receptor (TSHR) signaling pathway - wild type cell line counter screen (AID 1259384; calls by dose curve)
Procedure, shortened: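 Counter screen in untransfected Hek293: compounds (15-point titration, triplicate) plus phosphodiesterase inhibitor Ro20-1724 added after 18 h plating; 30 min RT. Intracellular cAMP via competitive d2/cryptate immunoassay, 1 h incubation.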

[8] = target: Thyrotropin receptor (Homo sapiens) (UniProt P16473); experiment: qHTS assay to identify small molecule antagonists of the thyroid stimulating hormone receptor (TSHR) signaling pathway (AID 1259385; calls by dose curve; further: nearly all actives have a fitted effect of over 20% in size)
Procedure, shortened: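 Antagonist mode: compound-treated TSHR-expressing HEK293 cells were stimulated with 1.5 ng/mL TSH (final) in presence of Ro20-1724 for 30 min at RT. HTRF cAMP detection after 1 h; each compound tested at 15 concentrations, triplicate.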

[9] = qHTS assay to identify small molecule agonists of the estrogen receptor alpha (ER-alpha) signaling pathway in the presence of an antagonist - cell viability counter screen (AID 1259386);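 further: series mostly up to about 92 µM; cells exposed to compounds for 22 h at 37 °C before the viability read; nearly all actives have a fitted effect of over 30% in size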
Procedure, shortened: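 Cell viability in VM7Luc4E2 cells (endogenous full-length ER-alpha) measured by CellTiter-Fluor fluorescence in the same wells as the luciferase screen. Cells pre-cultured 5 days in charcoal-stripped serum, then treated 22 h with compounds at 15 concentrations plus 10.0nM ICI-182,780.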

[10] = target: Progesterone receptor (Homo sapiens) (UniProt P06401); experiment: qHTS assay to identify small molecule agonists of the progesterone receptor (PR) signaling pathway (AID 1346784; calls by dose curve; further: nearly all actives have a fitted effect of over 30% in size)
Procedure, shortened: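 Compounds were tested for PR agonism in HEK 293T cells bearing a beta-lactamase gene under UAS control. Treatment lasted 16 hr at 37C; signal came from fluorescence of a FRET substrate.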

[11] = target: Progesterone receptor (Homo sapiens) (UniProt P06401); experiment: qHTS assay to identify small molecule antagonists of the progesterone receptor (PR) signaling pathway (AID 1346795; active means well fitted inhibition curve with a large enough effect in the signal ratio in the repeat runs, not every such curve was filed as active; the % refers to the signal ratio)
Procedure, shortened: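 In HEK293T cells bearing the PR-UAS-bla reporter, compound effects on promegestone-driven (1 nM) beta-lactamase expression are assessed after 16 hr using a fluorescent FRET substrate incubated 2 hr at room temperature.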

[12] = qHTS assay to identify small molecule antagonists of the progesterone receptor (PR) signaling pathway - cell viability counter screen (AID 1346798); further: series mostly up to about 92 µM; nearly all actives have a fitted effect of over 50% in size
Procedure, shortened: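 Following a 4 hr attachment, PR-UAS-bla HEK293T cells in charcoal-stripped FBS medium were exposed to compounds with R5020 for 16 hr; CellTiter-Glo was added and luminescence read after 30 min at room temperature.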

[13] = qHTS assay to identify small molecule agonists of the progesterone receptor (PR) signaling pathway - cell viability counter screen (AID 1346799; calls by dose curve; further: nearly all actives have a fitted effect of over 45% in size)
Procedure, shortened: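 Here, 3,000 PR-UAS-bla HEK293T cells per well were treated with compounds for 16 hr after a 6 hr preincubation at 37C and 5% CO2; cell viability is the CellTiter-Glo luminescence signal.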

[14] = qHTS assay to identify small molecule antagonists of the TGF-beta/Smad signaling pathway - cell viability counter screen (AID 1346824); further: nearly all actives have a fitted effect of over 50% in size
Procedure, shortened: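 Cytotoxicity counter-screen run in the same wells as the beta-lactamase Smad reporter read: CellTiter-Glo luminescence after 30 min at room temperature. HEK 293T SBE-bla cells had 5 hr compound exposure at 37 C with TGF-beta1 (0.25 ng/mL stock).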

[15] = qHTS assay to identify small molecule agonists of the TGF-beta/Smad signaling pathway - cell viability counter screen (AID 1346829); further: top concentration of the series differs between compounds; nearly all actives have a fitted effect of over 45% in size
Procedure, shortened: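 Tox21 qHTS format: SBE-bla HEK 293T cells treated with DMSO-dissolved compounds for 5 hr; CellTiter-Glo luminescence after 30 min at room temperature.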

[16] = qHTS assay to identify small molecule agonists of the TGF-beta/Smad signaling pathway (AID 1346859; active means well fitted activation curve with a large enough effect in the signal ratio in the repeat runs, not every such curve was filed as active; the % refers to the signal ratio; further: series mostly up to about 77 µM)
Procedure, shortened: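 Each well held 4,000 SBE-bla HEK 293T cells incubated overnight before compound addition; 5 hr later the cleavable FRET substrate went on for 2 hr at room temperature, and fluorescence was read at two emissions.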

[17] = target: Thyrotropin-releasing hormone receptor (Homo sapiens) (UniProt P34981); experiment: qHTS assay to identify small molecule agonists of the thyrotropin-releasing hormone receptor (TRHR) signaling pathway (AID 1346891; calls by dose curve; further: series mostly up to about 58 µM)
Procedure, shortened: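 Screening of agonists relied on calcium signalling in HEK293 cells expressing human TRHR: dye loading 2 h at 37 °C preceded compound addition and a 3-min fluorescence time course.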

[18] = Human pregnane X receptor (PXR) small molecule agonists, qHTS cell viability counter screen (AID 1346977); further: nearly all actives have a fitted effect of over 50% in size
Procedure, shortened: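 Tox21 qHTS format; PXR-Luc HepG2, 2,000/well, charcoal-stripped FBS 5%. Cpd exposure 24hr. Read: CellTiter-Fluor fluorescence, multiplexed with luciferase.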

[19] = target: Androgen receptor (Homo sapiens) (UniProt P10275); experiment: qHTS assay to identify small molecule agonists of the androgen receptor (AR) signaling pathway in the presence of an antagonist (AID 1259381; calls by dose curve; further: nearly all actives have a fitted effect of over 15% in size)
Procedure, shortened: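 MDA-kb2 cells carrying MMTV-luciferase (AR/GR responsive), 3,000 cells/well, co-treated with 3.0 uM nilutamide final. Compounds at 15 concentrations, 16 hr at 37C without CO2. Luciferase luminescence read after 30 min with ONE-Glo.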

[20] = target: Thyrotropin-releasing hormone receptor (Homo sapiens) (UniProt P34981); experiment: qHTS assay to identify small molecule antagonists of the thyrotropin-releasing hormone receptor (TRHR) signaling pathway (AID 1346877; active means well fitted inhibition curve with a large enough effect in the repeat runs, not every such curve was filed as active; further: series mostly up to about 51 µM)
Procedure, shortened: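 TRHR-expressing HEK293 cells loaded with calcium dye for 2 h at 37 C; compounds pre-incubated 5 min at room temperature before TRH challenge at 1 nM final. Intracellular calcium fluorescence read kinetically for 3 min; 15 concentrations in triplicate.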
On the % scale 0 is the no-effect control and ±100 the full control effect.

Sequence of Thyrotropin receptor (Homo sapiens) (P16473 whole entry, looked up): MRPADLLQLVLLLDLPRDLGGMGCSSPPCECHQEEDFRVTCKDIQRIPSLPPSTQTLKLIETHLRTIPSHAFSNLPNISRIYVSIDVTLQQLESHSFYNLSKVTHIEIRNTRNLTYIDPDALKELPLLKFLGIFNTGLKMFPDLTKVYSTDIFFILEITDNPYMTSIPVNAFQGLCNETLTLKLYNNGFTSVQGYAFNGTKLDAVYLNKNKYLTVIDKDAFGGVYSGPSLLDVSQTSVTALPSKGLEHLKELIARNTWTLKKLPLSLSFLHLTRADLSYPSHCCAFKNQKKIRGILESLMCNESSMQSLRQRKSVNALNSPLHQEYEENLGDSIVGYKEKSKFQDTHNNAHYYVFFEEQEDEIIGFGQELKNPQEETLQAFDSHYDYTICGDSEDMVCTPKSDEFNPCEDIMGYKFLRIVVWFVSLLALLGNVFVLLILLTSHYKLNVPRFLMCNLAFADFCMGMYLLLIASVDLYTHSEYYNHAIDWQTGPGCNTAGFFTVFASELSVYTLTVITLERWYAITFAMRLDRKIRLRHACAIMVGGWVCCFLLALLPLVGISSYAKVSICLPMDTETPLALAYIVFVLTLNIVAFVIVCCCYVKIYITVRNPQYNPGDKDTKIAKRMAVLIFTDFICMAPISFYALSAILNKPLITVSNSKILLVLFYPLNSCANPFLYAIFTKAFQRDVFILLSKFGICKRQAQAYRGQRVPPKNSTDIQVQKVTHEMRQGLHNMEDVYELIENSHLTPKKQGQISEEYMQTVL
Sequence of Androgen receptor (Homo sapiens) (P10275 whole entry, looked up): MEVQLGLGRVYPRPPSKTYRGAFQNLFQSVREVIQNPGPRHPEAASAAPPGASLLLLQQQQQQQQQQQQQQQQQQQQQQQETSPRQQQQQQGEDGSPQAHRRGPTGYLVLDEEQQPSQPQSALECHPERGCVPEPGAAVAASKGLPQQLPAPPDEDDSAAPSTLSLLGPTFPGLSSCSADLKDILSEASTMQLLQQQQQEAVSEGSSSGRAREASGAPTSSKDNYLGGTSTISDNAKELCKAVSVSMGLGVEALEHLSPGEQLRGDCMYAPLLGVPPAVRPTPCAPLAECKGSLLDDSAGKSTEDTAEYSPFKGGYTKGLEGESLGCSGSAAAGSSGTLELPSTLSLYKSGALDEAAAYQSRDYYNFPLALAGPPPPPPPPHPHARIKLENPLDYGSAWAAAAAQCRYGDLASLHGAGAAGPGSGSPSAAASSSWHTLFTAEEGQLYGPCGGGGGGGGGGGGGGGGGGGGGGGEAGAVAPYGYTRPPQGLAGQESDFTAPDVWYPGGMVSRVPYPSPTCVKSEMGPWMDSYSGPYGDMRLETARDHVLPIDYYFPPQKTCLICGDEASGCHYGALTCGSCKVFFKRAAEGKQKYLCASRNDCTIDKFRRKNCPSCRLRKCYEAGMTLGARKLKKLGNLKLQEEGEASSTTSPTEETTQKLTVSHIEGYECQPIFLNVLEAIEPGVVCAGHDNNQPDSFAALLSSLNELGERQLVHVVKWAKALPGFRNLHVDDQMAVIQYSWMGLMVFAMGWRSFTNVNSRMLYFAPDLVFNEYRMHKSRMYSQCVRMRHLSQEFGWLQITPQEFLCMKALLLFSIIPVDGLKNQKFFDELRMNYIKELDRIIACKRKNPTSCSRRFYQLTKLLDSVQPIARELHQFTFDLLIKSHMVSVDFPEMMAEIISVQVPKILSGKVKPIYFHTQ
Sequence of Estrogen receptor (Homo sapiens) (P03372 whole entry, looked up): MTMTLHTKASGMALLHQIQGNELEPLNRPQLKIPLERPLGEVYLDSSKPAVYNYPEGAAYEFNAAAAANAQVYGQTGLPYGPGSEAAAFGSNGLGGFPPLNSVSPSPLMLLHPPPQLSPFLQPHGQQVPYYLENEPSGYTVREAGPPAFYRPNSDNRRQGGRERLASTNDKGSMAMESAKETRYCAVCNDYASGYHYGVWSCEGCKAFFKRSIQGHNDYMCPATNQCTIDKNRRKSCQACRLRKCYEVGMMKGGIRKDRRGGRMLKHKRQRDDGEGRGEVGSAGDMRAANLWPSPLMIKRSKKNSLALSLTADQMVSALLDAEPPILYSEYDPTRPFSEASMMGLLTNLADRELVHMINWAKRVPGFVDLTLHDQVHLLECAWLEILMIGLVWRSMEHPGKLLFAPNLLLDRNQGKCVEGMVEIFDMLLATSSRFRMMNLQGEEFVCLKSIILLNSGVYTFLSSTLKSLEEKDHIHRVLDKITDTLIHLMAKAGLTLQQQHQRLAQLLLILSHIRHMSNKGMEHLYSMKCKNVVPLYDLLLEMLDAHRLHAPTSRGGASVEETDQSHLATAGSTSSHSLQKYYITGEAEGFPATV
Sequence of Estrogen receptor beta (Homo sapiens) (Q92731 whole entry, looked up): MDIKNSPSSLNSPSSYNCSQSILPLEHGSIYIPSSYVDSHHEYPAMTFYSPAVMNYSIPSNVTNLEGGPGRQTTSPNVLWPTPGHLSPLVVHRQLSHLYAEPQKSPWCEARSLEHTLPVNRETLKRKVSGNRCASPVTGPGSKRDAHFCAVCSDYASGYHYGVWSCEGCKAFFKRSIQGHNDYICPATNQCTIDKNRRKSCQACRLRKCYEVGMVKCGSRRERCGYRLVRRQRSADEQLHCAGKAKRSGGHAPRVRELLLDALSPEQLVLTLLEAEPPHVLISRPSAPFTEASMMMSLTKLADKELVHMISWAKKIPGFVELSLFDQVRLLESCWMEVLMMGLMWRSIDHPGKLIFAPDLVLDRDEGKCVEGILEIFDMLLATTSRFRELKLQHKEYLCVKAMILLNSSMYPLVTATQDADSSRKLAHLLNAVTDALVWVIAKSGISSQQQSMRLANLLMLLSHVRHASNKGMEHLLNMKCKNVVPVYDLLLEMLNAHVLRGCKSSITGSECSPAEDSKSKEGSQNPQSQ
Sequence of Thyrotropin-releasing hormone receptor (Homo sapiens) (P34981 whole entry, looked up): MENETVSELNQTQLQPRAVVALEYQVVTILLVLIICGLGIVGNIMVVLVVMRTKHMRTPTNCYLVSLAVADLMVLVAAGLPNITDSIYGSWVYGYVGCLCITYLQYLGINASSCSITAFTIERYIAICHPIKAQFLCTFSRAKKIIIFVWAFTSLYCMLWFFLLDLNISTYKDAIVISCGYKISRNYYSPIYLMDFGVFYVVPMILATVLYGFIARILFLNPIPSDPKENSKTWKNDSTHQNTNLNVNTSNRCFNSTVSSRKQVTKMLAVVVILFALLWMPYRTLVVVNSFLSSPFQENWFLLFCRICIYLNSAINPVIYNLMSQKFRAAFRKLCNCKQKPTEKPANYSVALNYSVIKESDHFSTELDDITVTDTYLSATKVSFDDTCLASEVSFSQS
Sequence of Progesterone receptor (Homo sapiens) (P06401 whole entry, looked up): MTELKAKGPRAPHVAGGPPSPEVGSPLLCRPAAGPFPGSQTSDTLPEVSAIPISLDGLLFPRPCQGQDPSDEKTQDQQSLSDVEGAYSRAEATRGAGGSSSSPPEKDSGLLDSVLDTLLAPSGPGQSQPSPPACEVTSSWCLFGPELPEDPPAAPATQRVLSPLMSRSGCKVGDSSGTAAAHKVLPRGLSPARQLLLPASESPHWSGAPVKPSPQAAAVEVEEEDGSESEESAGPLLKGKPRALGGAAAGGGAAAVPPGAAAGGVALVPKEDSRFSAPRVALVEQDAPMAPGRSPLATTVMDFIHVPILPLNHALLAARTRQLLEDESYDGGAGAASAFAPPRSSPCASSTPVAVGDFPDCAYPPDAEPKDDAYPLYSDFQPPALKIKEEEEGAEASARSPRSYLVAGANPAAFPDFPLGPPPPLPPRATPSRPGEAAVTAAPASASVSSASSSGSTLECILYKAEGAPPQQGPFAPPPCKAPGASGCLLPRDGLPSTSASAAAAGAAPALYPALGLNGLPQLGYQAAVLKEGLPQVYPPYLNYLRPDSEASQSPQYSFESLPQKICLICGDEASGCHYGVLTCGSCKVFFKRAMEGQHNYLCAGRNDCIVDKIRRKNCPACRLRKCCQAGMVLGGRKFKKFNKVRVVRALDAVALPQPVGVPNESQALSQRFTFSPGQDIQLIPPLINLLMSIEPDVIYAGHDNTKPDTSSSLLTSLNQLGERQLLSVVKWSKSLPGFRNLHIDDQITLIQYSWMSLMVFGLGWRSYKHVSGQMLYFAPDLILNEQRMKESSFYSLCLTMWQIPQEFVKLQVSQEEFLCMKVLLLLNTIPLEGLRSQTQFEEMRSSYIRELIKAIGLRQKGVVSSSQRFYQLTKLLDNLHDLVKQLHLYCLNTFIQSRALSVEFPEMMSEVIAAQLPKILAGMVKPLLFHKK

CC(=O)c1ccccc1N
inactive: Potency [1] | Potency [2] | Potency [3] | Potency [4] | Potency [5] | Potency [6] | outcome [7] | Potency [8] | Potency [9] | outcome [10] | Potency [11] | Potency [12] | Potency [13] | Potency [14] | Potency [15] | Potency [16] | Potency [17] | Potency [18]

NC(=O)C(=O)N/N=C/c1ccc([N+](=O)[O-])o1
inactive: Potency [1] | Potency [2] | Potency [3] | Potency [4] | Potency [19] | Potency [5] | Potency [6] | Potency [8] | Potency [9] | outcome [10] | Potency [11] | Potency [12] | Potency [13] | Potency [14] | Potency [15] | Potency [16] | Potency [20] | Potency [17] | Potency [18]

CC1=CCC(=O)O1
inactive: Potency [1] | Potency [2] | Potency [3] | Potency [4] | Potency [5] | Potency [6] | outcome [7] | Potency [8] | Potency [9] | outcome [10] | Potency [11] | Potency [12] | Potency [13] | Potency [14] | Potency [15] | Potency [16] | Potency [18]

CC(C)=CCCC(C)O (stereo not given)
inactive: Potency [1] | Potency [2] | Potency [3] | Potency [4] | Potency [19] | Potency [5] | Potency [6] | outcome [7] | Potency [8] | Potency [9] | outcome [10] | Potency [11] | Potency [12] | Potency [14] | Potency [16] | Potency [18]

C=CC(=C)CC/C=C(\C)CCC=C(C)C
inactive: activation [1] 1.85% [at 19 µM] | activity, negative = inhibition [2] -20.6% [at 19 µM] | activity change, negative = cytotoxicity [3] 1.35% [at 19 µM] | activity change, negative = cytotoxicity [4] -10.3% [at 19 µM] | activity change, negative = cytotoxicity [5] -3.14% [at 19 µM] | activation [6] 1.51% [at 19 µM] | cAMP activity change [7] 3.85% [at 18.9 µM] | activity change, negative = inhibition [8] 0.374% [at 19 µM] | activity change, negative = cytotoxicity [9] -2.45% [at 19 µM] | activation [10] 0.395% [at 19 µM] | activity change, negative = inhibition [11] -8.93% [at 18.9 µM] | activity change, negative = cytotoxicity [12] -3.03% [at 18.9 µM] | activity change, negative = cytotoxicity [13] 7.16% [at 19 µM] | viability change, negative = cytotoxic [14] 6.24% [at 15.8 µM] | activity change, negative = cytotoxicity [15] 1.59% [at 15.8 µM] | activation [16] -1.49% [at 15.8 µM] | activity, negative = inhibition [20] -4.91% [at 10.5 µM] | activation [17] 0.335% [at 11.8 µM] | activity change, negative = cytotoxicity [18] 6.03% [at 19 µM]

C/C=C/C(=O)C1=C(C)CCCC1(C)C
inactive: Potency [1] | Potency [2] | Potency [3] | Potency [4] | Potency [19] | Potency [5] | Potency [6] | outcome [7] | Potency [8] | Potency [11] | Potency [12] | Potency [14] | Potency [15] | Potency [16] | Potency [20] | Potency [17] | Potency [18]

CCc1ccc(C)nc1
inactive: Potency [1] | Potency [2] | Potency [3] | Potency [4] | Potency [19] | Potency [5] | Potency [6] | Potency [9] | outcome [10] | Potency [12] | Potency [13] | Potency [14] | Potency [16] | Potency [18]
